Source: ChEMBL document CHEMBL3988442, “University of Dundee, Small-Polar-MMV Screening Library” (2021)
About 13,000 (27%) of roughly 48,000 compounds showed an effect of 50% or more. This is one part of the list.

Tested on: Wolbachia pipientis
Assay: Anti-Wolbachia Cell-Based Screen
Assay type: functional
Set-up: scale not given: in the data most compounds retested in dose-response had high values
Details: 5 µM

Row | SMILES | Percent Effect [%]
1 | CCc1cnc2c(c1Nc1ccc(OC)cc1)c(=O)n(C)c(=O)n2C | -2.304
2 | CC(C)CN1CCCC1c1ccc(C(=O)Nc2ccc3[nH]nnc3c2)s1 (centres undefined) | 0.6901
3 | COc1ccccc1-c1cc(C(=O)N(C)C)c2cnn(C)c2n1 | 108
4 | Cc1cnc(C(=O)N2CCCC(n3cncn3)C2)cn1 (centres undefined) | 95.37
5 | COCCN(Cc1ccc(OC)nc1)Cc1cccs1 | 6.12
6 | CSCCCNc1ncnc2cccc(F)c12 | -37.93
7 | Cc1cnn(CC2CCCN2Cc2nnc(C3CC3)n2C)c1 (centres undefined) | 103.3
8 | O=c1[nH]c(N2CCCCC2)nc2nccc(-c3ccc4c(c3)OCO4)c12 | 81.44
9 | COCCN1CC[C@]2(CN(C(=O)c3ccc[nH]3)C[C@H]2C)C1=O | 91.74
10 | CC[C@H]1CN(C(=O)c2cccnc2)CC[C@H]1CC(=O)NC1CC1 | 4.498
11 | O=C(C[C@H]1[C@H]2CN(c3ncccn3)C[C@@H]12)Nc1cccnc1.O=C(O)C(F)(F)F.O=C(O)C(F)(F)F | -0.113
12 | CC(C)N(C)[C@@H]1CCN(Cc2ccoc2)[C@H]1Cc1ccccc1 | -14.75
13 | CNC(=O)c1nc2c(s1)CCN(C(=O)c1cccc(OC)c1)CC2 | -8.352
14 | O=C(CNC(=O)Nc1c(F)cc(F)cc1-c1ccccc1)NC1CC1 | 131.5
15 | CC(CCCC(C)(C)O)Nc1ccc(-c2nccn2C)nn1 (centres undefined) | 6.201
16 | O=C(NCc1ccco1)Nc1ccc2nc(N3CCOCC3)oc2c1 | -0.2531
17 | CN1CCCC(Cc2cncc(C(=O)NCC3CC3)c2)C1 (centres undefined) | -7.268
18 | CN(C)c1ncc(-c2cccc(C(N)=O)c2)c(C2CNCCO2)n1.Cl (centres undefined) | 103.6
19 | Cc1csc(NC(=O)C2(C)CN(C)CCO2)n1 (centres undefined) | 103.9
20 | Cc1cnn(CC2CN(Cc3nnc(C(C)C)o3)CCO2)c1 (centres undefined) | 101.2
21 | COc1cc(N2CC[C@@H]3O[C@@H](C(=O)NC(C)C)C[C@@H]32)ncn1 | 103.8
22 | O=C(Nc1ccc(CC(=O)N2CCCC2)cc1)NC1CC1 | 116.7
23 | CCN1CC(C(=O)N2CC(Oc3ccccc3F)C2)CC1=O (centres undefined) | -11.41

Row | SMILES | Percent Effect [%]
24 | Cn1nc(C2CCN(C(=O)c3cnccn3)C2)cc1CCO (centres undefined) | 76.91
25 | Cc1ccc(S(=O)(=O)N2C[C@H]3C[C@H](NC(=O)c4ccnn4C)[C@H]3C2)cc1 | -12.92
26 | CCN(Cc1ccc(Cl)s1)S(=O)(=O)CC | -12.66
27 | COc1ccc(C(=O)N2CCCCC2c2nc(C)cs2)nn1 (centres undefined) | -5.655
28 | CC(C)n1nc(Cn2cccn2)c2c1CN(CC1CCOC1)C2.O=C(O)C(F)(F)F (centres undefined) | -1.747
29 | O=C(NCC1CC1)C1CCC2(CCN(C(=O)c3ccoc3)CC2)O1 (centres undefined) | 90.09
30 | CCCn1cnnc1CNC(=O)C1COc2ccc(OC)cc2C1 (centres undefined) | -4.97
31 | CCN(CC)C(=O)[C@@H]1C[C@H](n2cc(-c3cccc(OC)c3)nn2)CN1 | -3.277
32 | CCOc1ccccc1CNC(=O)N(CC)C(C)c1cccnc1 (centres undefined) | 2.92
33 | Cc1cc(C(=O)N2CCCC(c3nccn3Cc3ccncc3)C2)no1 (centres undefined) | 10.63
34 | Cc1cnc(C(=O)N2C[C@H](N3CCOCC3)[C@@H]3OCCC[C@@H]32)cn1 | 115.1
35 | Cc1occc1C(=O)N1CCCN(Cc2ncc(Cl)n2C)CC1 | 3.419
36 | CC[C@@]1(O)CCN(C(=O)CCNC(=O)c2ccc(F)cc2)C[C@H]1O | -29.52
37 | COc1ccccc1C(O)CNC(=O)Nc1ncccc1C (centres undefined) | 0.5949
38 | CN1C[C@@H](C(=O)NCC(F)(F)F)[C@@]2(CCc3ccccc3C(=O)N2)C1 | 103.7
39 | CCc1nc(C2CCCN2Cc2noc(Cc3ccccc3)n2)no1 (centres undefined) | -2.758
40 | O=C(NCCCO)C1CC(=O)N(c2n[nH]c3cccc(F)c23)C1 (centres undefined) | 13.85
41 | Cc1noc(C)c1CNC(=O)N1CCC(CO)CC1 | -12.65
42 | CN(Cc1ccco1)C(=O)C1CSCN1C(=O)C1CCC1 (centres undefined) | 111.9
43 | Cc1ccc(N2CCC3(CCN(C(N)=O)CC3)CC2)nn1 | 5.421
44 | Cl.c1cnc(N2CCCC(NCc3cccc4c3OCCO4)C2)nc1 (centres undefined) | 11.77
45 | CCCNC(=O)C[S+]([O-])Cc1csc(C2CCCCC2)n1 (centres undefined) | 9.015
46 | CC(C)n1cc(CN2CCCN(C(=O)c3ccoc3)CC2)cn1 | -9.039

Row | SMILES | Percent Effect [%]
47 | Cn1c(-c2ccccc2Cl)nc2cc(C(=O)NCCOCCO)cnc21 | -3.34
48 | Cc1cnn(CC2CCCN2C(=O)c2ccc(OC(C)C)nc2)c1 (centres undefined) | -7.33
49 | Cc1cc(C(=O)N2CCCC(n3cncn3)C2)nn1C (centres undefined) | 113.3
50 | COCCN1CCC(CNC(=O)c2cc(Cl)c[nH]2)CC1 | 92.15
51 | Cc1cc(C)n(CC2CN(CC(=O)N3CCC3)CCO2)n1 (centres undefined) | 107.3
52 | CCc1nnsc1C(=O)NCCn1nc2ccccn2c1=O | 6.254
53 | Cc1n[nH]c(C)c1NC(=O)CN(CC(O)c1ccc(F)cc1)C1CC1 (centres undefined) | -1.217
54 | CC(C)C[C@H](N)COc1cccc(F)c1Oc1ccc(Cl)cc1 | 75.53
55 | CCc1nccn1C1CCCN(C(=O)Cc2cn3ccccc3n2)C1 (centres undefined) | 11.58
56 | c1cc(CNCc2ccnc(N3CCCC3)c2)c2c(c1)OCO2 | -29.77
57 | CCN(CC)S(=O)(=O)CCNc1ncnc2cc(F)c(F)cc12 | 0.3954
58 | CCOCCN1CCN(CCC(=O)N2CCCCC2)CC1 | -4.912
59 | O=C(Nc1cc(-c2ccccn2)no1)C1CC1 | -13.86
60 | CC(C1CC1)N(C)C(=O)c1cnc(-c2ccc3c(c2)OCO3)s1 (centres undefined) | -9.871
61 | CC(C)NC(=O)N1CCC2(CC1)C(=O)NCCN2Cc1ccccc1.O=C(O)C(F)(F)F | -27.1
62 | O=C(NCCC(=O)N1CCCc2ccccc21)c1cc(F)cc(F)c1 | 126.9
63 | O=C(Nc1ccc2c(c1)OCO2)N1CCN(CCn2ccnc2)CC1 | -13.91
64 | Cc1ccc(C(=O)N2CCSCC2)cc1N1CCNC1=O | -1.525
65 | Cc1csc(N2CCCN(C(=O)C(C(C)C)n3cncn3)CC2)n1 (centres undefined) | -4.935
66 | Cc1nc(C2CCCN(C(=O)c3cccc(S(C)(=O)=O)c3)C2)no1 (centres undefined) | 8.734
67 | O=C(C1CCCCN1Cc1nccn1CC(F)(F)F)N1CCCC1 (centres undefined) | -10.67
68 | Cc1cc(C)n(CC2CCCN2C(=O)Cc2cn3ccsc3n2)n1 (centres undefined) | 5.291
69 | O=C(c1ccc(-n2cnnc2)cc1Cl)N1CCCC(O)(CO)CC1 (centres undefined) | 1.549

Row | SMILES | Percent Effect [%]
70 | Cc1ccsc1C(=O)N1CC2CC1(C(=O)NCC1CC1)C2 | -19.62
71 | Cl.O=C(NCC1CCC2(CCNCC2)CO1)c1cnccn1 (centres undefined) | 3.528
72 | CCOC(=O)c1nnc2ccccc2c1N1CCN(CC)CC1 | -7.556
73 | O=C(c1cncs1)N1CCOCC(Cc2ccncn2)C1 (centres undefined) | 102.2
74 | Cc1cc(CN2CCC(C3CCN(CCc4ccccc4)CC3)C2)[nH]n1 (centres undefined) | -2.584
75 | Cc1cc(C)n(CCNCc2cc(-c3ccc(F)cc3)c[nH]c2=O)n1 | 135.5
76 | Cc1ccc(OCC(=O)NS(=O)(=O)c2c(C)noc2C)cc1C | 20.27
77 | O=C(Nc1ccc(CC(=O)N2CCSCC2)cc1)NC1CCCC1 | -7.412
78 | CC(C)(C)n1ncc2c(=O)n(CC(=O)NCc3ccco3)cnc21 | 3.142
79 | Cc1ccc(C(=O)N2CCN(CCCSCC#N)CC2)cc1F | 105.3
80 | Cc1cc(CN2CCC(CNC(=O)c3ccc4[nH]cnc4c3)C2)[nH]n1 (centres undefined) | 4.896
81 | COc1cccc(NC(=O)N(CCC(F)(F)F)C[C@H](O)CO)c1 | -14.76
82 | Cc1noc(C[C@@H]2COC[C@H]3CN(C(=O)C4=CCCC4)C[C@@H]23)n1 | -8.987
83 | COc1ccc(C(=O)N2CCC(Nc3cccnn3)CC2)c(OC)c1 | -3.344
84 | Fc1cnc(N2CCOCC3(CCCN(c4cnccn4)C3)C2)nc1 (centres undefined) | -10.42
85 | O=C(C1CC(=O)N(C2CC2)C1)N1CCC(Oc2ccccc2Cl)CC1 (centres undefined) | 2.803
86 | CCc1ncnc2c1CCN(Cc1ccc3c(c1)OCO3)CC2.O=C(O)C(F)(F)F | 106.3
87 | COc1ccccc1OC1(C(=O)O)CCN(c2cc(C)nc(C)c2)CC1 | -31.32
88 | Cc1ccccc1CN(C)C(=O)CN1CCCCC1Cn1cncn1 (centres undefined) | 13
89 | CC(C)Oc1cccc(C(O)CNC(=O)Nc2cccs2)c1 (centres undefined) | -15.38
90 | O=C(O)C(F)(F)F.O=C(O)C(F)(F)F.O=C(O)C(F)(F)F.c1cnc(N2CCN(C3CCC[C@@H]4CN(CC5CC5)C[C@H]34)CC2)nc1 (some centres undefined) | -9.573
91 | Cn1c(C(=O)NC2CCCC2)nc2c1CCN(Cc1ccccc1)C2 | 4.267
92 | CN1CC(c2n[nH]c(=O)n2-c2cccc(Cl)c2)CC1=O (centres undefined) | -17.26

Row | SMILES | Percent Effect [%]
93 | CCc1nnsc1C(=O)N1CCCN(Cc2ccc(C)cc2)CC1 | 9.546
94 | O=C(O)C(F)(F)F.O=C(c1ccccc1)N1CCC2(CCCN2c2ncccn2)CC1 | 93.81
95 | Nc1nc2c(c(N3CCCC(c4nnc5ccccn45)C3)n1)CCNC2 (centres undefined) | -10.49
96 | CN(CCCc1nccn1C)C(=O)C1COc2ccccc2C1 (centres undefined) | -14.96
97 | CCOC(=O)c1cc2c(=O)[nH]c(=O)n(CCc3ccccc3)c2nc1C | -3.034
98 | Cc1cc(C)n(CCCN(C)C(=O)[C@H]2CCCO2)n1 | -6.91
99 | CC(C)(C)c1cc(NC(=O)CN(Cc2cccs2)Cc2cccs2)on1 | 32.93
100 | CNC(=O)c1[nH]nc2ccc(I)cc12 | 8.904
101 | O=C1CNCC(C(=O)N2CC(Oc3ccccc3Cl)C2)N1 (centres undefined) | -5.2
102 | CCn1c(CN(C)C)nnc1C1CCN(c2ccnc(C)c2)CC1 | -12.28
103 | O=C(NCc1nnc2ccccn12)N1CCOC(c2ccsc2)C1 (centres undefined) | -11.65
104 | CCc1nc(C2CCCN2C(=O)c2nccnc2N)no1 (centres undefined) | -19.66
105 | CC(C)COCc1cncc2c1CCN(Cc1cnn(C)c1)C2.O=C(O)C(F)(F)F.O=C(O)C(F)(F)F | -4.372
106 | O=C(O)C(F)(F)F.O=C([C@H]1CN(Cc2ccoc2)C[C@H]2OCC[C@@H]12)N1CCCCO1 | -7.154
107 | O=C(NCc1cc(-c2ccccc2)no1)NCC1CCCO1 (centres undefined) | 63.77
108 | COc1ccc(CNCc2c(C)nn(C)c2N2CCOCC2)cc1 | 6.012
109 | CCOc1c(Br)cc(CNC(C)c2nnc3n2CCC3)cc1OC (centres undefined) | -3.79
110 | COCCCC1CCCCN1Cc1cnn(C)c1C1CC1 (centres undefined) | 18.85
111 | Nc1nc2c(c(NC(=O)Nc3cccc(Cl)c3)n1)CCCC2 | 7.303
112 | CCc1ncnc(N2CCOCC2CCO)c1F (centres undefined) | 97.7
113 | Cc1nn(C)c(C)c1OCC(=O)NCc1cccc(C(=O)O)c1 | 4.585
114 | Cc1nc(C)n(CC2CN(Cc3cccc4c3OCCO4)CCO2)n1 (centres undefined) | -0.04658
